Results on 33 compounds are retold here after ChEMBL document CHEMBL4513146, “CO-ADD screening of Karazin Kharkiv National University (Ukraine) compounds”.

Results with a measured potency or affinity are listed apart.

The subject of one assay is Staphylococcus aureus. The conditions noted are these: Concentration 32 ug.mL-1;; ASSAY_TEST Inhibition of Bacterial Growth; detection method Absorption (OD600); MEDIA CAMHB; plate type 384well; NBS; CORNING #3640; time 18 hr.
For another assay, the system named is Escherichia coli. The note with it: Concentration 32 ug.mL-1;; ASSAY_TEST Inhibition of Bacterial Growth; detection method Absorption (OD600); MEDIA CAMHB; plate type 384well; NBS; CORNING #3640; time 18 hr.

A word on the Inhibition: it is the change of the read-out against control, counted positive when it falls. Take `Cc1ccc(-c2cc3c4nn(CC(=O)Nc5cc(Cl)ccc5C)c(=O)n4ccn3n2)cc1C`: the Inhibition in the assay with Staphylococcus aureus is 2.42%; in the assay with Escherichia coli, -7.74%.

Take `CCc1ccccc1NC(=O)Cn1nc2c(Sc3ccc(C)cc3C)nccn2c1=O`: the Inhibition in the assay on Staphylococcus aureus is 1.94%; with Escherichia coli, -4.21%.

Regarding `Cc1nnc2c(=O)n(CC(=O)Nc3cccc(Br)c3)c3ccccc3n12`, the figures for the Inhibition in the assay on Staphylococcus aureus and in the assay on Escherichia coli were 15.88% and -0.63%, respectively.

With `Cc1ccc(NC(=O)Cn2nc3c(Oc4ccccc4)nccn3c2=O)c(Br)c1`, the Inhibition in the assay on Staphylococcus aureus was 1.04%; with Escherichia coli, -7.68%.

Consider `O=C(CSc1nnc2c(=O)n(-c3ccc(F)c(F)c3)ccn12)c1c[nH]c2ccccc12`, for which the Inhibition in the assay on Staphylococcus aureus is listed as 13.28%; with Escherichia coli it was -5.88%.

As to `Cc1cccc(C)c1NC(=O)Cn1c(=O)c2nnc(C(C)C)n2c2ccccc21`, the Inhibition with Staphylococcus aureus amounted to 9.36%; in the assay with Escherichia coli, 1.82%.

As for `O=C(Cn1nc2c3cc(-c4ccccc4)nn3ccn2c1=O)N1CCN(c2ccccc2F)CC1`, the figures for the Inhibition with Staphylococcus aureus and with Escherichia coli were 4.61% and -0.58%, respectively.

As to `CC(C)CCNC(=O)CSc1nnc2c(=O)n(-c3ccc(F)cc3)ccn12`, the Inhibition is 8.18% in the assay with Staphylococcus aureus and -2.32% in the assay with Escherichia coli.

As to `CC(C)c1nnc2c(SCC(=O)Nc3ccc(C#N)cc3)nc3ccccc3n12`, the results for the Inhibition in the assay on Staphylococcus aureus and in the assay on Escherichia coli were 2.21% and 1.03%, respectively.

On to `Cc1cccc(NC(=O)Cn2nc3c(SCc4ccc(Cl)cc4)nccn3c2=O)c1C`, for which the Inhibition in the assay with Staphylococcus aureus is recorded as 13.84%; with Escherichia coli it was -3.65%.

On to `COc1ccc(NC(=O)CSc2nnc3c(=O)n(-c4ccc(Br)cc4)ccn23)cc1`, for which the values for the Inhibition in the assay with Staphylococcus aureus and in the assay on Escherichia coli were 5.23% and 2.74%, respectively.

In the case of `COc1cc(OC)c(NC(=O)Cn2nc3c(N4CCOCC4)nccn3c2=O)cc1Cl`, the Inhibition was 4.84% with Staphylococcus aureus and -1.96% in the assay on Escherichia coli.

Regarding `O=C(Cn1nc2c(N3CCOCC3)nccn2c1=O)NCc1ccc(C(F)(F)F)cc1`, the results for the Inhibition in the assay on Staphylococcus aureus and with Escherichia coli were 3.92% and -9.55%, respectively.

`Cc1cc(C)c(NC(=O)CSc2nc3ccccc3n3c(C)nnc23)c(C)c1`: the figures for the Inhibition in the assay with Staphylococcus aureus and in the assay with Escherichia coli were 9.68% and -6.86%, respectively.

With `CCOc1ccccc1NC(=O)Cn1nc2c(N3CCN(c4ccccc4)CC3)nccn2c1=O`, the Inhibition is 1.85% in the assay on Staphylococcus aureus and -3.13% with Escherichia coli.

Turning to `CC(C)c1ccc(N(Cc2ccccc2)S(=O)(=O)c2cccn3cnnc23)cc1`, the figures for the Inhibition in the assay on Staphylococcus aureus and in the assay on Escherichia coli were 5.98% and -8.68%, respectively.

Regarding `Cc1ccc(Oc2nccn3c(=O)n(CC(=O)Nc4cc(F)ccc4F)nc23)cc1`, the Inhibition in the assay with Staphylococcus aureus is 15.96%; with Escherichia coli, -1.03%.

Turning to `CCOc1ccccc1NC(=O)Cn1nc2c(Sc3ccc(C)cc3C)nccn2c1=O`, the Inhibition in the assay with Staphylococcus aureus was determined as 2.42%; in the assay on Escherichia coli, 0%.

On to `CCC(Sc1nnc2c(=O)n(-c3cccc(OC)c3)ccn12)C(=O)Nc1ccccc1C` (stereo unspecified), for which the Inhibition with Staphylococcus aureus is -3.13%; in the assay with Escherichia coli it was -2.17%.

In the case of `COc1cccc(NC(=O)Cn2nc3c(Oc4cccc(OC)c4)nccn3c2=O)c1`, the values for the Inhibition with Staphylococcus aureus and in the assay with Escherichia coli were -17.16% and 2.27%, respectively.

For `CCc1nnc2c(=O)n(CC(=O)Nc3ccc(C(C)C)cc3)c3ccccc3n12`, the values for the Inhibition in the assay with Staphylococcus aureus and in the assay on Escherichia coli were 12.36% and 0.11%, respectively.

`CCc1ccccc1Sc1nccn2c(=O)n(CC(=O)Nc3ccc(OC)c(Cl)c3)nc12`: the values for the Inhibition in the assay on Staphylococcus aureus and with Escherichia coli were 1.89% and -5.89%, respectively.

Regarding `CCc1ccc(NC(=O)Cn2nc3cc(C)nc(Nc4ccc(C)c(F)c4)n3c2=O)cc1`, the Inhibition in the assay on Staphylococcus aureus was -14.67%; with Escherichia coli it was -1.11%.

As to `Cc1nnc2c(S(=O)(=O)N(Cc3cccc(Cl)c3)c3ccc(F)c(F)c3)cccn12`, the Inhibition in the assay on Staphylococcus aureus is on record as 3.24%; in the assay on Escherichia coli, -3.66%.

Consider `COc1ccc(NC(=O)Cn2nc3c(SC4CCCCC4)nccn3c2=O)cc1OC`, for which the values for the Inhibition in the assay on Staphylococcus aureus and in the assay on Escherichia coli were 4.77% and -3.78%, respectively.

`COc1ccc(N(Cc2cccc(Cl)c2)S(=O)(=O)c2ccc3nnc(C)n3c2)cc1`: the Inhibition is on record as 13.9% with Staphylococcus aureus and 0.81% with Escherichia coli.

With `CCOc1ccc(NC(=O)Cn2nc3c(Oc4ccc(C)cc4)nccn3c2=O)cc1`, the Inhibition in the assay on Staphylococcus aureus was 5.72%; in the assay with Escherichia coli it was -4.41%.

On to `COc1cccc(Sc2nc3ccccc3n3c(=O)n(CC(=O)Nc4cccc(F)c4)nc23)c1`, for which the values for the Inhibition in the assay on Staphylococcus aureus and in the assay on Escherichia coli were 3.13% and -1.66%, respectively.

Regarding `COc1cccc(CNC(=O)CSc2nnc3c(=O)n(-c4cccc(OC)c4)ccn23)c1`, the Inhibition with Staphylococcus aureus is 1.1%; in the assay with Escherichia coli it was 0.96%.

Take `O=c1n(Cc2ccc(Cl)cc2)nc2ccc(-c3ccccc3)nn12`: the results for the Inhibition in the assay with Staphylococcus aureus and with Escherichia coli were 3.14% and -1.49%, respectively.

With `COc1ccc(-c2cc3c4nn(CC(=O)Nc5cc(C)ccc5OC)c(=O)n4ccn3n2)cc1`, the Inhibition is 1.5% with Staphylococcus aureus and -0.57% with Escherichia coli.

Take `CCc1nnc2c(S(=O)(=O)N(Cc3cccc(F)c3)c3ccccc3)cccn12`: the Inhibition in the assay with Staphylococcus aureus is 7.57%; in the assay with Escherichia coli, -5.76%.

In the case of `COc1ccc(Cl)cc1NC(=O)Cn1nc2c3cc(-c4ccc(C)c(C)c4)nn3ccn2c1=O`, the figures for the Inhibition with Staphylococcus aureus and with Escherichia coli were -18.41% and -23.9%, respectively.
